ChEMBL document CHEMBL3988442, “University of Dundee, Small-Polar-MMV Screening Library” (2021)
For some assays here: Entries with a potency or affinity are not part of this list.

Assays:
Parameters in all cases: scale not given: direction of the effect not stated beside the values
[1] = molecular target: Protein translocase subunit SecA (Escherichia coli (strain K12)) (UniProt P10408); assay: Assay to Identify E. coli SecA ATPase Inhibitors; assay type: functional; settings: 30 µM
[2] = molecular target: T1, Ubiquitin-activating enzyme e1, putative (Leishmania donovani (strain BPK282A1)) (UniProt E9BSI1); assay: Leishmania donovani Ubiquitin Activating Enzyme (LdE1); assay type: functional; settings: 30 µM
T1 sequence (whole entry): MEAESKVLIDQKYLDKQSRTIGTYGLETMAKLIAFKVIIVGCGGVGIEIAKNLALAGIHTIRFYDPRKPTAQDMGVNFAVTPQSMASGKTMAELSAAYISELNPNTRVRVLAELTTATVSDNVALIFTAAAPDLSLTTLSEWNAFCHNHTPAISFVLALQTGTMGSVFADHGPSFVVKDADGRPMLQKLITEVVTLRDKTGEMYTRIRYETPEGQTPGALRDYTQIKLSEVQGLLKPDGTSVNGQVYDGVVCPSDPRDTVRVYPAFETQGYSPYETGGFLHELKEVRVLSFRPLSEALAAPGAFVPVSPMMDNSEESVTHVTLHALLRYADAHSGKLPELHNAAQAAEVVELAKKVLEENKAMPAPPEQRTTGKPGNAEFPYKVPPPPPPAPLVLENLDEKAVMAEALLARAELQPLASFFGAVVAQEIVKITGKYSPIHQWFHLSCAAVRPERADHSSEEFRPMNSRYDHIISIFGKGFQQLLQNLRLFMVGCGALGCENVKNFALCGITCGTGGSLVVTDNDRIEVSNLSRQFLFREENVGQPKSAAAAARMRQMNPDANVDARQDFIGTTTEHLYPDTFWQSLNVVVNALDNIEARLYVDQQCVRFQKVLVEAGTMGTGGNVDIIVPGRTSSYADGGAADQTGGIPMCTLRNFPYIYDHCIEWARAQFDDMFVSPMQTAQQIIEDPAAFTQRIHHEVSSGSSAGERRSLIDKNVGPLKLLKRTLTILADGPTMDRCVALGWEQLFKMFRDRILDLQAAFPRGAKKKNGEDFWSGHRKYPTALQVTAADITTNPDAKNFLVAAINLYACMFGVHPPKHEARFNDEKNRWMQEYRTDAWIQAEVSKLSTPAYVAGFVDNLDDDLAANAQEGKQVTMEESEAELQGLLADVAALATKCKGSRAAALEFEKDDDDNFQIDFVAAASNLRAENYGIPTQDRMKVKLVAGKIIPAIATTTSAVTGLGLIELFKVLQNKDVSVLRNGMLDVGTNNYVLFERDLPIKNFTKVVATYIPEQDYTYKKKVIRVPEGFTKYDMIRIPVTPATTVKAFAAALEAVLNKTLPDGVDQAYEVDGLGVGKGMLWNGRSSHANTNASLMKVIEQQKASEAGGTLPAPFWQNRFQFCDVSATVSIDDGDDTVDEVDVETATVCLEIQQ

[3] = molecular target: AMP-activated protein kinase, AMPK (Homo sapiens) (UniProt P54646+O43741+P54619+Q9UGJ0+Q9Y478+Q13131+Q9UGI9); assay: AMP-dependent Kinase enzyme assay. An in vitro enzyme assay that detects ADP turnover that is directly proportional to AMPK activity. This uses naive AMPK that is activated during the assay with MK-8722; assay type: functional; settings: 30 µM
[4] = molecular target: Sialic acid-binding Ig-like lectin 9 (Homo sapiens) (UniProt Q9Y336); assay: Hs-Siglec9 ALPHAscreen SOP 20170721; settings: 10 µM
Chain of Sialic acid-binding Ig-like lectin 9 (Homo sapiens) (Q9Y336 whole entry): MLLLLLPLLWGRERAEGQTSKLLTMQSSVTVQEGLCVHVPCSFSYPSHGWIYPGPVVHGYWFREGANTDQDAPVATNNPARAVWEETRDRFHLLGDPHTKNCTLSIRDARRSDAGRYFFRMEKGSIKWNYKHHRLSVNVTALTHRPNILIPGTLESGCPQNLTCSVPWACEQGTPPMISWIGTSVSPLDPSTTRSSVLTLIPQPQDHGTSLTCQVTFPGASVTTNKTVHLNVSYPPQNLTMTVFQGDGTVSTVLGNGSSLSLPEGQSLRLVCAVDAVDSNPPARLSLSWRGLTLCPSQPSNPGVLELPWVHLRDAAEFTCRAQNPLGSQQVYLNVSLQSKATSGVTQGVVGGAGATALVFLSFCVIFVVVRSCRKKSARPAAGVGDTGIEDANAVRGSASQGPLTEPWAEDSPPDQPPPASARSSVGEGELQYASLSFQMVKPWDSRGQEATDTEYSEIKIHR

[5] = test system: Trypanosoma cruzi; assay: Trypanosoma cruzi phosphomannomutase and mannose-1-phosphate guanylyltransferase assay; assay type: functional; settings: 10 µM
[6] = molecular target: T2, Arginase-2, mitochondrial (Homo sapiens) (UniProt P78540); assay: in vitro enzyme assay to detect the production of urea directly proportional to the activity of Arginase II; assay type: functional; settings: 33.3 µM; also: in the data most compounds retested in dose-response had high values
T2 sequence (whole entry): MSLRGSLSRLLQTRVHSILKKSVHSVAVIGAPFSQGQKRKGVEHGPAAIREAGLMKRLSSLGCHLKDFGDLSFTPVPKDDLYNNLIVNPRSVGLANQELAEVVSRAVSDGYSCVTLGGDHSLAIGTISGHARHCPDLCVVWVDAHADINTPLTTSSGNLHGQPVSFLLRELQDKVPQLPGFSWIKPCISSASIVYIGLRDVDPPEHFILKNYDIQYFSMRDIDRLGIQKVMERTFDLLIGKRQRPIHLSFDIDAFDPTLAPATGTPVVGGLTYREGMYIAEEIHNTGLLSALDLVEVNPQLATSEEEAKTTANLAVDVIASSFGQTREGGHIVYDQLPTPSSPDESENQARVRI

[7] = molecular target: T3, Proteasome subunit beta (Trypanosoma cruzi) (UniProt O96673); assay: Trypanosoma cruzi proteasome chymotrypsin-like activity (TcProtChymo) assay.; also: in the data most compounds retested in dose-response had high values; assay type: functional; settings: 9.37 µM
T3 sequence (whole entry): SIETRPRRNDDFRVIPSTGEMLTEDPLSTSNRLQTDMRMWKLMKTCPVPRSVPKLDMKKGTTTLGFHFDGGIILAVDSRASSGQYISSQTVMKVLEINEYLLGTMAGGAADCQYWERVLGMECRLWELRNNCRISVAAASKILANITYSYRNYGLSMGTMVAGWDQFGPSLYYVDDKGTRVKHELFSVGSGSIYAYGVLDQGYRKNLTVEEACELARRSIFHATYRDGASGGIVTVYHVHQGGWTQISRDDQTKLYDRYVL

[8] = species: Homo sapiens; assay: To identify inhibition of the IFN signalling (Jak-Stat) pathway via expression of an eGFP reporter gene under the control of an IFN-stimulated response element (ISRE) containing MxA promoter.; assay type: functional; settings: 30 µM
[9] = molecular target: T4, Tyrosyl-tRNA synthetase, putative (Trypanosoma cruzi (strain CL Brener)) (UniProt Q4DSP6); assay: Trypanosoma cruzi tyrosyl tRNA synthetase (TcYRS) _High Tyrosine SOP; assay type: functional; settings: 30 µM; also: in the data most compounds retested in dose-response had high values
T4 sequence (whole entry): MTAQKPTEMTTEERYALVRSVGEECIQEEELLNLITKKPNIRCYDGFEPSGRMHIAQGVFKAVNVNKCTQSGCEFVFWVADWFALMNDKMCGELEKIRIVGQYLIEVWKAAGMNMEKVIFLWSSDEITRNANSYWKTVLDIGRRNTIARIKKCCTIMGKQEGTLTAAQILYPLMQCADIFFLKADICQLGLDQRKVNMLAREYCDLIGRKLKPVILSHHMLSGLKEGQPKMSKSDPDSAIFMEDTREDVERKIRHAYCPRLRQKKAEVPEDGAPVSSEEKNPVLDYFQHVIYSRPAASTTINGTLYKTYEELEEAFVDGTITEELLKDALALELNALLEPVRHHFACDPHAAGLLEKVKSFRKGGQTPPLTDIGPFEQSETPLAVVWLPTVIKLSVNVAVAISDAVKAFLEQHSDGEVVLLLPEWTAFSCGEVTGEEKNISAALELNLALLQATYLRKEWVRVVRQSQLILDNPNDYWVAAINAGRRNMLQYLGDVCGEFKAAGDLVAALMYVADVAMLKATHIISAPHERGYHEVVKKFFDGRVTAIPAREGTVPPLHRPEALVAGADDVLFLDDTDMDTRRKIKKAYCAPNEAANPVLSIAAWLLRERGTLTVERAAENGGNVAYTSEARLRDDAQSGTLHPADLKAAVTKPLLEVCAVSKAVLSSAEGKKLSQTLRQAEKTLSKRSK

[10] = molecular target: T4, Tyrosyl-tRNA synthetase, putative (Trypanosoma cruzi (strain CL Brener)); assay: Trypanosoma cruzi tyrosyl tRNA synthetase (TcYRS) SOP; assay type: functional; settings: 30 µM
[11] = molecular target: Chromo domain-containing protein 1 (Saccharomyces cerevisiae (strain ATCC 204508 / S288c) (Baker's yeast)) (UniProt P32657); assay: ScCHD-1 Enzyme Inhibition Assay; assay type: functional; settings: 30 µM; also: in the data most compounds retested in dose-response had high values
Chain of Chromo domain-containing protein 1 (Saccharomyces cerevisiae (strain ATCC 204508 / S288c) (Baker's yeast)) (P32657 whole entry, the tested form may be a part): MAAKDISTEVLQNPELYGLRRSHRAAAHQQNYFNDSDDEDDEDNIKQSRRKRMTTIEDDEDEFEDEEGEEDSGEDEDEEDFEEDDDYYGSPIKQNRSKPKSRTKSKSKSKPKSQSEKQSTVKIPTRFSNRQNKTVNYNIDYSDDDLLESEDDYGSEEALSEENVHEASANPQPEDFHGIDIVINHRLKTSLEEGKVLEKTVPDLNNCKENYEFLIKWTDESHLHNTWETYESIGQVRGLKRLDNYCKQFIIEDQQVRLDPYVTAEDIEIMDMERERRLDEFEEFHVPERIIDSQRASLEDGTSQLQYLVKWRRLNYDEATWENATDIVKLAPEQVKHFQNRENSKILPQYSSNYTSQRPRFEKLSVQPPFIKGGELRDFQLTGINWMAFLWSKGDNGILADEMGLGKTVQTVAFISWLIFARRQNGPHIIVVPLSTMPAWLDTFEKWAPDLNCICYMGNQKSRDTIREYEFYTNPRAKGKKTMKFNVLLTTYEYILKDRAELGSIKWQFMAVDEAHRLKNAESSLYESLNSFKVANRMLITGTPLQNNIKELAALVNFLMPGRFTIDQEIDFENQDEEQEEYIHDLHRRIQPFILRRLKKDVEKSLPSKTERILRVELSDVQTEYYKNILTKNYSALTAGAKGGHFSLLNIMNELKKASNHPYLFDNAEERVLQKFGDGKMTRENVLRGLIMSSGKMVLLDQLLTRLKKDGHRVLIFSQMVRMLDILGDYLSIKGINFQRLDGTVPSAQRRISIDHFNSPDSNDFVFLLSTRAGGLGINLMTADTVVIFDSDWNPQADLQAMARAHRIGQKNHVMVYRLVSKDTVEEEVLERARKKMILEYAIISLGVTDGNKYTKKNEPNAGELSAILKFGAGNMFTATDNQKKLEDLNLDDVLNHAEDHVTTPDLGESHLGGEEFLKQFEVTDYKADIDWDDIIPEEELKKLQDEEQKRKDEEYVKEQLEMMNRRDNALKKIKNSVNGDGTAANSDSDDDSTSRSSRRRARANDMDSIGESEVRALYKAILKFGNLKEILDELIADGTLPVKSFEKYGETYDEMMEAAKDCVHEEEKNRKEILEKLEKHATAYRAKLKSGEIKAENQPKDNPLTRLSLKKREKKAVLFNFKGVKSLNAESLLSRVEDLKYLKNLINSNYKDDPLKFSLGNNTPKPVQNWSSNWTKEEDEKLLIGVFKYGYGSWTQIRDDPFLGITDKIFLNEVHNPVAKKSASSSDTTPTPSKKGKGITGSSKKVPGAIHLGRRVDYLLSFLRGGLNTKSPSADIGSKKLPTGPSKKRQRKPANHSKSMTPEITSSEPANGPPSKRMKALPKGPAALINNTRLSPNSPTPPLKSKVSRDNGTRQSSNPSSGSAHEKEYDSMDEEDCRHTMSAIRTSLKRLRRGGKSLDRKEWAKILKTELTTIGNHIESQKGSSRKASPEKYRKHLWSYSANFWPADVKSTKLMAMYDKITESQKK

Chain of Protein translocase subunit SecA (Escherichia coli (strain K12)) (P10408 whole entry): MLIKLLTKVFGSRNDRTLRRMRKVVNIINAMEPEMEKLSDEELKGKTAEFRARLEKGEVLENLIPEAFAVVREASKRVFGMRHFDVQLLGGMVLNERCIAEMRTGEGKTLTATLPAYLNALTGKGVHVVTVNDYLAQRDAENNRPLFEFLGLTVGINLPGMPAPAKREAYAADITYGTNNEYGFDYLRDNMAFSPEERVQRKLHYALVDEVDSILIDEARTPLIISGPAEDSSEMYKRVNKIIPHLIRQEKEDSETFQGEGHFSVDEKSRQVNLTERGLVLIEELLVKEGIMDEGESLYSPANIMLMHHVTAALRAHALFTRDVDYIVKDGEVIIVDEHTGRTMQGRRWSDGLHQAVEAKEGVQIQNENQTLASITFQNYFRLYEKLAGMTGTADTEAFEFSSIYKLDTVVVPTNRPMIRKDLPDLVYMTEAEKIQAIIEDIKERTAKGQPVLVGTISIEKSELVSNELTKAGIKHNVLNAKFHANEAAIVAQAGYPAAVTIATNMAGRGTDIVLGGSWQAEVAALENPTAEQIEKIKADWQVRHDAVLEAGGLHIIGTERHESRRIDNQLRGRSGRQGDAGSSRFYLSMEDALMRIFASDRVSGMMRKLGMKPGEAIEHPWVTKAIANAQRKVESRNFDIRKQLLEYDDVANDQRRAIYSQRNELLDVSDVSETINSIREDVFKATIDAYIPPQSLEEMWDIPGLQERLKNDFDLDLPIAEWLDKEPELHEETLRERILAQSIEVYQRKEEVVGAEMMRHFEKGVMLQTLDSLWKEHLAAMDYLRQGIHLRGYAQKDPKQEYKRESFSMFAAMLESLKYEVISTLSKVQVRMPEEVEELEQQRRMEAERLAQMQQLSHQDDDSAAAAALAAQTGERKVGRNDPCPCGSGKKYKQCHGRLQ

SMILES	Percent Effect [1] [%]	Percent Effect [2] [%]	Percent Effect [3] [%]	Percent Effect [4] [%]	Percent Effect [5] [%]	Percent Effect [6] [%]	Percent Effect [7] [%]	Percent Effect [8] [%]	Percent Effect [9] [%]	Percent Effect [10] [%]	Percent Effect [11] [%]
CCO[C@@H]1CCN(C(=O)c2cscn2)[C@@H]1Cc1cnn(C)c1	-1.12	0	9.65	4.98	-5.12	2.1	-1.15	1.8	2.13	3.85	1.69
CC(NC(=O)NCC1(c2ccccc2)CCC1)c1nncn1C (stereo unspecified)	-3.15	13.2	-7.01	-5.58	-5.7	8.63	5.67	-2.94	5.42	16.1	-6.58
OCC1CCCN1c1cc(N2CCN(c3ccccn3)CC2)ncn1 (stereo unspecified)	-1.51	2.6	5.09	12.8	-1.27	3.58	0.889	13.3	5.71	7.06	-17.6
CC(C)c1ncc2c(n1)CN(Cc1nc(-c3ccoc3)no1)CC2	-2.65	10.8	-16.9	5.18	0.0929	-0.185	6.46	12.5	9.9	3.66	11.7
Cc1ccccc1CSc1nc(N)cc(N2C[C@H](O)[C@@H](N(C)C)C2)n1	-8.01	5.41	-13.8	0.783	1.07	1.24	12.6	5.8	8.6	18.5	-3.84
c1cnn(CC2CN(Cc3nc(-c4ccsc4)no3)CCO2)c1 (stereo unspecified)	-2.55	10.5	-2.23	16.5	-1.13	0.766	-2.34	6.35	1.47	9.76	0.902
Cc1nccnc1CN1CCC2(CCCN(C3CCOCC3)C2=O)C1 (stereo unspecified)	-2.05	-2.74	-4.08	1.19	2.98	-2.79	12.8	13.9	5.21	6.17	0.026
Cc1oc(C)c(C(=O)NCc2ccccc2S(=O)(=O)N(C)C)c1C	-1.39	10.5	8.5	1.67	-3.01	-3.83	8.19	2.68	1.47	7.32	-5.82
CC(C)c1n[nH]c(C2CN(C(=O)c3csnn3)CCO2)n1 (stereo unspecified)	-2.56	-7.89	-6.16	6.92	4.58	1.08	0.592	-2.95	3.45	6.17	-3.21
CCn1ncc2c1C(COC)CN(Cc1ccc(OC)cc1)C2 (stereo unspecified)	-1.81	5.41	-4.68	14.4	2.44	0.744	3.35	40	2.15	6.17	-11.4
Cc1ccc(-c2noc(CN3CCOC(CN(C)C)C3)n2)cc1F (stereo unspecified)	-2.58	-8.11	-2.88	2.97	-3.99	-4.25	-0.539	20.6	1.98	-1.22	2.19
CN(C)C(C)(C)CNC(=O)C(C)(C)c1ccccc1F	-0.22	9.72	-4.87	4.5	-4.18	-0.442	13.2	17.2	4.21	-2.56	105
c1cncc(CN2CCc3ncnc(C4CCOC4)c3CC2)c1 (stereo unspecified)	1.94	21.3	13.3	-7	-4.92	2.1	7.14	15.9	5.32	6.41	-0.839
CC(C)(C(=O)NCC1CC1)c1ccccc1F	-8.21	4.17	-4.88	2.97	-4.18	0.442	15.6	-2.36	2.1	2.56	-3.44
COc1ccc(CNC(=O)c2nn(C)c3c2CS(=O)(=O)CC3)cc1OC	-1.94	6.67	4.43	3.41	-2.16	-11.8	14.8	5.39	3.17	17.9	-9.43
Cc1ncc2c(n1)CN(Cc1nnc(Cc3ccccc3)o1)CC2	-2.29	24.3	-11.8	1.92	5.66	4.99	13.8	-0.54	29.7	28.1	-9.78
